Assay outcomes: PubChem BioAssay, The Scripps Research Institute Molecular Screening Center
CHO-K1 Ca antag – nonselective inhibitor or artifact in parental CHO-K1 cells. ATP-induced calcium, Fluo-8 fluorescence. inhibition, % at 3 µM. 360,000 tested, 0.6% active. AID 602250;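 active means inhibition above a per-plate cutoff, the plate's mean sample inhibition plus 3 SD, cut at about 24% in these data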;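 further: 0% = DMSO plus EC80 ATP and 100% = DMSO alone without ATP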
CHRM1 antagonist – blocks human M1 muscarinic receptor; P11229; inhibition, % at 3 µM; AID 588852; CHO-K1 hM1, Fluo-8 calcium fluorescence, ACh EC80 antagonist; 360,000 tested, 1.3% active;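 active means percent inhibition above its own plate's cutoff, namely the mean of that plate's compound wells plus 3 SD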;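 further: peak over basal fluorescence ratio during 140 s after agonist addition; 0% = ACh EC80 plus DMSO and 100% = DMSO alone without agonist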
Target sequence (P11229 whole entry, looked up): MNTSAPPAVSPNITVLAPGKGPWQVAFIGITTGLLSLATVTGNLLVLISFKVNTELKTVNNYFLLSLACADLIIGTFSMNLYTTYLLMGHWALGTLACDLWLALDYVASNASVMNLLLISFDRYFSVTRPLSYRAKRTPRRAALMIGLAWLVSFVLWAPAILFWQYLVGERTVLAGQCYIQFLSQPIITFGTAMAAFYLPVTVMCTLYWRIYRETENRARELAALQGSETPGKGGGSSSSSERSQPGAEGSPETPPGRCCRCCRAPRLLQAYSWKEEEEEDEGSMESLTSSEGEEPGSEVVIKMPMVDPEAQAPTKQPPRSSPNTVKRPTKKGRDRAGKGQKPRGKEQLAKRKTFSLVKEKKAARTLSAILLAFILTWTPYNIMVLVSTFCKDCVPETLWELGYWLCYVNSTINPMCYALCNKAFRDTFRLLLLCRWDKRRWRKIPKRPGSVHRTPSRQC
CHO-K1 Ca ag – counter-screen for M1 agonists: effect in parental CHO-K1 cells; Fluo-8 calcium fluorescence; scaled to maximal ATP response, vehicle zero; activation, % at 3 µM; 360,000 tested, 0.48% active; AID 602248; in the data active means activation above about 15%;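 further: untransfected CHO-K1 host cells lacking M1 receptor as counterscreen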
CHO-K1 Ca PAM – M1 PAM counterscreen hit in parental CHO-K1 cells. activation, % at 3 µM. AID 602247. ATP EC20, Fluo-8 calcium fluorescence; 0% at ATP EC20, 100% at ATP max. 360,000 tested, 0.02% active;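 active means activation above the run cutoff, the mean activation of all test compounds plus 3 SD, cut at about 40% in these data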;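 further: peak over basal fluorescence ratio in a 140 s read after ATP addition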
M1 PAM – potentiates human M1 receptor response to acetylcholine; CHO-K1 hM1, Fluo-8 calcium fluorescence, ACh EC20; 0% = ACh EC20, 100% = maximal ACh; activation, % at 3 µM; 360,000 tested, 0.088% active; in the data active means activation above about 19%, passing the limit was not always enough
CHRM1 agonist – agonists of human M1 muscarinic receptor. P11229. CHO-K1 hM1, Fluo-8 calcium fluorescence, agonist mode; 0% DMSO, 100% acetylcholine EC100. activation, % at 3 µM. 360,000 tested, 0.33% active;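 active means activation above the run's mean compound activation plus 3 SD, cut at about 16% in these data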;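 further: peak over basal fluorescence ratio within a 140 s kinetic read after compound addition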
The depositor's hits bear a star; · = no result given. In the library only some 2.3% were active in any assay of this set; here they are far more common.

SMILES | CHO-K1 Ca antag | CHRM1 antagonist | CHO-K1 Ca ag | CHO-K1 Ca PAM | M1 PAM | CHRM1 agonist
CC(Cc1ccccc1Sc1ccc(O)cc1)N(C)C (stereo unspecified) | -2.7 | 82.8* | 1.6 | 8.9 | -23.0 | -4.3
O=C(O)c1ccc(-[n+]2c(-c3ccccc3)cc(-c3ccccc3)cc2-c2ccccc2)cc1 | -9.9 | -7.3 | 0.6 | 10.1 | 9.5 | -5.6
CN(Cc1cccc(-c2ccncc2)c1)C(=O)Oc1ccccc1Cl | 6.8 | · | 12.7 | -17.0 | · | ·
CSc1ccc(CN2CCN(Cc3ccccc3Cl)CC2)cc1 | -3.0 | 4.5 | -0.2 | 1.2 | -5.3 | -5.1
COc1ccccc1Sc1ccccc1CC(C)N (stereo unspecified) | -1.8 | -1.6 | 2.5 | 12.6 | 1.1 | -5.9
CCCOC(=O)c1ccc(-[n+]2c(-c3ccccc3)cc(-c3ccccc3)cc2-c2ccccc2)cc1 | 2.3 | 45.5* | 5.3 | 6.4 | -27.5 | -7.6
COc1ccc(CN2CCN(Cc3ccccc3F)CC2)cc1 | 4.6 | 11.9 | -0.3 | -12.9 | -2.8 | -10.1
COc1ccc(-c2cc(-c3ccccc3)[n+](C)c(-c3ccccc3)c2)cc1 | 5.8 | 13.1 | 0.0 | -6.0 | -11.4 | -12.3
O=c1[nH]c(O)c(C=NC2CCCCC2)c(=O)[nH]1 | -9.4 | 2.4 | 0.1 | 7.2 | 25.9* | -2.3
Oc1ccccc1-[n+]1c(-c2ccccc2)cc(-c2ccccc2)cc1-c1ccccc1 | -6.6 | 30.4 | 0.5 | 5.7 | -22.0 | -7.9
CC1CN1c1cc2c(c3c1ccn3C)C1CCC2C1 (stereo unspecified) | 11.2 | -46.8 | -0.3 | 14.0 | 25.6* | -0.1
COc1ccc(-[n+]2c(-c3ccccc3)cc(-c3ccc(C)cc3)cc2-c2ccccc2)cc1 | 14.3 | 86.2* | 12.6 | 2.0 | -30.1 | -5.8
O=c1[nH]c(=S)n(CCC2=CCCCC2)c(O)c1C=NCCCn1ccnc1 | 25.3* | 30.4* | -0.1 | -5.8 | -17.4 | -5.3
O=C1NC(=O)C(=Cc2ccc(Sc3ccccc3)o2)C(=O)N1 | 0.2 | -0.5 | 0.7 | 0.5 | 3.7 | -5.4
COC(=O)C1=C(c2ccc(OC)c(OC)c2)C[C@@H]2CC[C@H]1N2C(=O)N1CCC(O)CC1 | -10.0 | -7.7 | 0.2 | 8.2 | 5.7 | -3.3
CCN(CC)CCOC(=O)c1ccc(N=Cc2c(O)[nH]c(=O)[nH]c2=O)cc1 | 24.4* | 22.2* | 0.3 | -6.0 | -15.2 | -7.4
COc1ccc(NC2Oc3cc4c(cc3C(c3cc(OC)c(OC)c(OC)c3)C2C)OCO4)cc1 (stereo unspecified) | -0.5 | -26.3 | 1.7 | 2.3 | 19.6 | 6.8
COC(=O)C1=C(c2cccc(OCc3ccccc3)c2)C[C@@H]2CC[C@H]1N2C(=O)NCc1cc(C)oc1C(F)(F)F | -14.0 | 8.6 | -0.1 | -4.0 | -5.5 | -4.7
CN(Cc1cccc(-c2ccncc2)c1)C(=O)Oc1ccccc1Cc1ccccc1 | 24.3* | · | 11.5 | -7.8 | · | ·
C[C@]12CC[C@@H](O)CC1=CCC1C2CC[C@@]2(C)C1CC[C@@H]2N (stereo partly specified) | -8.3 | 26.4* | 0.6 | 7.0 | -20.2 | -8.9
O=C1Nc2ccc(Br)cc2C(c2ccc(Cl)cc2)=NC1O (stereo unspecified) | 13.2 | 1.9 | 22.8* | 8.9 | 9.2 | 11.3
CC(Cc1ccccc1Sc1ccccc1)N(C)C (stereo unspecified) | -5.7 | 97.9* | 1.8 | 23.0 | -23.9 | -10.5
CN(C)CCSC1c2ccccc2CSc2ccccc21 (stereo unspecified) | -2.0 | 98.8* | 2.8 | 9.4 | -27.2 | -8.0
CN1CCN(Cc2ccccc2Sc2ccccc2)CC1 | -10.4 | 100.5* | 2.5 | 10.7 | -22.4 | -9.6
O=C1NC(=O)N(c2ccc(Cl)cc2)C(=O)/C1=C\c1ccc(Sc2nc3ccccc3[nH]2)o1 | 29.5* | -0.7 | 7.7 | -15.6 | 0.8 | 11.2
C[C@]12CC[C@H](N)CC1=CCC1C2CC[C@@]2(C)C1CC[C@@H]2O (stereo partly specified) | -12.5 | -4.6 | 1.8 | 19.1 | 1.0 | -5.9
Cc1ccccc1-[n+]1c(-c2ccccc2)cc(-c2ccccc2)cc1-c1ccccc1 | 5.5 | 64.6* | 4.8 | -3.5 | -27.6 | -7.9
